This is an account of results in the supplement of paper PMC11732987, “Enantioselective OTUD7B fragment discovery through chemoproteomics screening and high-throughput optimisation” (Communications Chemistry, 2025).

A number with no mark means an inactive call.

Holding throughout (assay): log2 ratio of Biotin-Ahx-Ub-VS probe labelling (fragment/DMSO); higher = less target engagement (more negative = stronger competition), active = hit call of the paper (q ≤ 0.05, log2 ratio ≤ -1)
Common to all, as to details: compound concentration: 200 uM; treatment time: 3 h

The target of one assay is T1, OTUD6B (UniProt Q8N6M0).
T1 sequence (whole entry): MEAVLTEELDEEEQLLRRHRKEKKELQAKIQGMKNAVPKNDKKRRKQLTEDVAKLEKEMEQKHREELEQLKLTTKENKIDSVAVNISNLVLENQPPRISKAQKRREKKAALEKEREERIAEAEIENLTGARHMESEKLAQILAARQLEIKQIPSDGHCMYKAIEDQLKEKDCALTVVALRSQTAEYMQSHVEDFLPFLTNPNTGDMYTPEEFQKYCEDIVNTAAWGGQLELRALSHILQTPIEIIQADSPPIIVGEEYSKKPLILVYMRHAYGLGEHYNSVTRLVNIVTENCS
Summed up:
(§1)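 Labelled DUBs were enriched with NeutrAvidin, digested with LysC and trypsin, and run by diaPASEF LC-MS/MS. The labelling used Biotin-Ahx-Ub-VS at 0.5 µM final for 1 h on HEK293T lysate (495 µg per sample) previously treated in triplicate with fragment at 200 µM or vehicle for 3 h. Values are average log2 fragment/vehicle ratios by unpaired t-test on global-median-normalised Spectronaut quantities of proteins with ≥2 unique peptides.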

The next assay has as its target T2, OTUD7B (UniProt Q6GQQ9).
T2 sequence (whole entry): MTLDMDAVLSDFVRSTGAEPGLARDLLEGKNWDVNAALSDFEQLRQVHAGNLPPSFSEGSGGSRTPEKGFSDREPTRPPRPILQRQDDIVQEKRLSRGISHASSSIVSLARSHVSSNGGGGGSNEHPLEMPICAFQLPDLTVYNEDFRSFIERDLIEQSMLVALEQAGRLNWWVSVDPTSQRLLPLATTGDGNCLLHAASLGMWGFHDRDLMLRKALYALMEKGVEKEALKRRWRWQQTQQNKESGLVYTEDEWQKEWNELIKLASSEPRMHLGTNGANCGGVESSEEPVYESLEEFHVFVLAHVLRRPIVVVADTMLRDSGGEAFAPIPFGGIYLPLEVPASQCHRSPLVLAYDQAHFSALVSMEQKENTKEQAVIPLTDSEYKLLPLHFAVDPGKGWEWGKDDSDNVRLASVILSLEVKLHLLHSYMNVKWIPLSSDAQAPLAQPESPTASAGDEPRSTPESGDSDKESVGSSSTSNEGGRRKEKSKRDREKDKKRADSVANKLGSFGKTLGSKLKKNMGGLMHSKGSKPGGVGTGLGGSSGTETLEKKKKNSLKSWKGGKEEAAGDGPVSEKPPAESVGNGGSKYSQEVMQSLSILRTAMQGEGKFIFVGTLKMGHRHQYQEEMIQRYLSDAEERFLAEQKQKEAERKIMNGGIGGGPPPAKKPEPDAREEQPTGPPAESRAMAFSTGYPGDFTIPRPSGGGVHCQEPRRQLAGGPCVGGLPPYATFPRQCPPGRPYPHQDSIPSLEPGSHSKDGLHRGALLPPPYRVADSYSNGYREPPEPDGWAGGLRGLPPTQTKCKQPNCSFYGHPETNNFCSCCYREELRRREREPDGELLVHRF
The essentials:
as §1

A further assay addresses PRPF8 (UniProt Q6P2Q9). The essentials: as §1
The target in a further assay is T3, PSMD7 (UniProt P51665).
T3 sequence (whole entry): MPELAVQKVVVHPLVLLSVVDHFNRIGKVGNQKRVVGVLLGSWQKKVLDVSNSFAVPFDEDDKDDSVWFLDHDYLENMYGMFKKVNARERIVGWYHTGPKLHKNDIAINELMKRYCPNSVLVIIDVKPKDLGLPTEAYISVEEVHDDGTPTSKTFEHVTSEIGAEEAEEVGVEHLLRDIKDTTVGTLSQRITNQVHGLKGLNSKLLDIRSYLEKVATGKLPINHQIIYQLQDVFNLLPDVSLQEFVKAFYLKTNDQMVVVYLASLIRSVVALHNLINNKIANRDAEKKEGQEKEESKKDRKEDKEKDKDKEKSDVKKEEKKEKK
The essentials:
as §1

The next assay deals with UCHL1 (UniProt P09936). The essentials:
as §1

A further assay deals with T4, UCHL3 (UniProt P15374).
T4 sequence (whole entry): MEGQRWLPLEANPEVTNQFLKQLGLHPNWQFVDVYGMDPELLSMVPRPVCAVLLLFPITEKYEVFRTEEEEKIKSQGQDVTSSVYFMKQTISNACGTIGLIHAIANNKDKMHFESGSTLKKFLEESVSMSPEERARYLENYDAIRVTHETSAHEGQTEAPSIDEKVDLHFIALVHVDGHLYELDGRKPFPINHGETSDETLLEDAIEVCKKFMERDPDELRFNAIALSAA
Summed up: as §1

The target of another assay is T5, UCHL5 (UniProt Q9Y5K5).
T5 sequence (whole entry): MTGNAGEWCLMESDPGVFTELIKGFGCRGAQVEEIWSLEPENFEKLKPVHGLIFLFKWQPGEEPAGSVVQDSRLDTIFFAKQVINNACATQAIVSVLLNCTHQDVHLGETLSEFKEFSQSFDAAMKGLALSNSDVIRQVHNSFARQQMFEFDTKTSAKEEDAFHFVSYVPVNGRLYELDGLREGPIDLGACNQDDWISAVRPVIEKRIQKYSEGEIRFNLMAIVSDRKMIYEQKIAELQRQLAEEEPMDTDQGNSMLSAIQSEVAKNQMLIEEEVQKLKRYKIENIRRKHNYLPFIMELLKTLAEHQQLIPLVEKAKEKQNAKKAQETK
The essentials:
as §1

A further assay concerns the target USP10 (UniProt Q14694). The essentials: as §1
For the next assay, the target named is T6, USP15 (UniProt Q9Y4E8).
T6 sequence (whole entry): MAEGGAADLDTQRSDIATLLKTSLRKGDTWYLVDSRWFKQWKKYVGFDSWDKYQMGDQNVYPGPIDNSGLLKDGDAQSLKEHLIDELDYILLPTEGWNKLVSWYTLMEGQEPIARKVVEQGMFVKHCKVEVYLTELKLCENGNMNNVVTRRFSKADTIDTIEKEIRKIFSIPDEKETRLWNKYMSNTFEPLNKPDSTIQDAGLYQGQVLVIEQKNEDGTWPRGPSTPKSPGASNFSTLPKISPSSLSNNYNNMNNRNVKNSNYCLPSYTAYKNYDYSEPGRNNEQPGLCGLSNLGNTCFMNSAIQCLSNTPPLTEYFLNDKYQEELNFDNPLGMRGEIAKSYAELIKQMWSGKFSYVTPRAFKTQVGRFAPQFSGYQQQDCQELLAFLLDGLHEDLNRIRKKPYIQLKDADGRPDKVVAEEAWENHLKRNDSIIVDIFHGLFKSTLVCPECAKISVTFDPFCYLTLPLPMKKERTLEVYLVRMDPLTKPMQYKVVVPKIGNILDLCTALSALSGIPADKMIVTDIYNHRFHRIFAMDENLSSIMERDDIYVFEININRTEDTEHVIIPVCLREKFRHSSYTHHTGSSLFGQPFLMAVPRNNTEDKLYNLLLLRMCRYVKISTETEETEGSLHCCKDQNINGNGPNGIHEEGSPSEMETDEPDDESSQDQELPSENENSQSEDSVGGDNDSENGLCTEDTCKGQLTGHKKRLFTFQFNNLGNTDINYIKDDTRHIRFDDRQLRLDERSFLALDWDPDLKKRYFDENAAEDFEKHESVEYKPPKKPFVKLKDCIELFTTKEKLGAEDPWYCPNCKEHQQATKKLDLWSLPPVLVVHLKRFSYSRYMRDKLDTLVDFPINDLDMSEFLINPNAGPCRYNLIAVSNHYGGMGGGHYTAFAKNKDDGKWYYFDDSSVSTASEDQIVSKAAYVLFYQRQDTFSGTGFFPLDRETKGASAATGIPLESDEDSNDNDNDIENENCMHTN
Summed up:
as §1

Sequence of USP10 (Q14694 whole entry): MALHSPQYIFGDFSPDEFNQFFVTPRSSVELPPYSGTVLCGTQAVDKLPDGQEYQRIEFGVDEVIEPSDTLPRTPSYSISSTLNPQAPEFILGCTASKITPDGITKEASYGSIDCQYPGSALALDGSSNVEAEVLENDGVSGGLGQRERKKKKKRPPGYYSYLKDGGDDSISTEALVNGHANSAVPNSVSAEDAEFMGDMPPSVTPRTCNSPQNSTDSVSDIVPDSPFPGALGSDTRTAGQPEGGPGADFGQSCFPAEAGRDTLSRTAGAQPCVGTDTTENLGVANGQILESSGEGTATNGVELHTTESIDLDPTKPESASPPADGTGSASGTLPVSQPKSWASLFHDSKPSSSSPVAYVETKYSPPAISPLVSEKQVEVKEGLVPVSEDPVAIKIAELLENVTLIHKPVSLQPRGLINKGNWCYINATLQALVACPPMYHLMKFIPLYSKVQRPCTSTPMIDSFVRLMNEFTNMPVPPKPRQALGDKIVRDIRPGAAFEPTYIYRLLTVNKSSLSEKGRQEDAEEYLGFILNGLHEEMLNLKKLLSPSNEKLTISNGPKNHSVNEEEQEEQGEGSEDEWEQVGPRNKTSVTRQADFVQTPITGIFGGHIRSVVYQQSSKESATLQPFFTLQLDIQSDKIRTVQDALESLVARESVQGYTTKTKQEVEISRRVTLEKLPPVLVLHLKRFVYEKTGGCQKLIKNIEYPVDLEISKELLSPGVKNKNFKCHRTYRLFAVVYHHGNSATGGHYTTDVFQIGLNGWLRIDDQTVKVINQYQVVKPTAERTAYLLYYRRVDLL
Sequence of UCHL1 (P09936 whole entry, looked up): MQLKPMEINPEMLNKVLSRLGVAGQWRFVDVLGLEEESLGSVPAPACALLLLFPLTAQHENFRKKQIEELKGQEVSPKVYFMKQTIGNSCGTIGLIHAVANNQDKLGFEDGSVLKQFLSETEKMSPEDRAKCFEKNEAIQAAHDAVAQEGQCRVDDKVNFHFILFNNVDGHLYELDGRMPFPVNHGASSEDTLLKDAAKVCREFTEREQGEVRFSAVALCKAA

Take `O=C(CCl)N1CCc2[nH]c3ccccc3c2C1`: the “log2 ratio of Biotin-Ahx-Ub-VS probe labelling” value with OTUD6B was -0.206; with OTUD7B, -1.05 (active); in the assay with PRPF8 it was -0.175; in the assay with PSMD7, -0.319; with UCHL1 it was -1.24 (active); with UCHL3, -0.675. For the same compound, the entries for the “log2 ratio of Biotin-Ahx-Ub-VS probe labelling” value in the assay with UCHL5, with USP10 and with USP15 were -0.893, -0.119 and -1.46 (active), respectively.
